Assay outcomes: PubChem, National Center for Advancing Translational Sciences (NCATS)
An excerpt weighted towards active compounds, which were near 0.8% of everything screened.
Tb PFK block: T. brucei PFK enzyme inhibition | T. brucei PFK, ADP-Glo luminescence | Potency, µM (highest dose often 57.5 µM), inactives show at the highest dose activity, negative = inhibition, hits mostly inhibitors | hit rate 0.17% among 330,000 | AID 485367;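 further: potency means the concentration at half of the fitted maximal effect; 0% = uninhibited 1x PFK enzyme wells and -100% = no-enzyme wells; nearly all actives have a fitted effect of over 60% in size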
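In TEA buffer at pH 8.0 with 5 mM MgCl2, enzyme (1.25 nM) converted F6P (0.5 mM) and ATP (0.1 mM) for 45 min at room temperature. ADP product was read by luciferase luminescence.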
TDP1 block: inhibitors of human tyrosyl-DNA phosphodiesterase TDP1; recombinant TDP1, AlphaScreen DNA substrate cleavage; Q9NUW8; hit rate 0.28% among 350,000; AID 485290; Potency, µM (series often up to 130 µM), for the others: top-dose activity change, negative = inhibition, most hits filed as inhibitors; further: potency means the concentration at half of the fitted maximal effect; on the % scale 0 is the no-effect control and ±100 the full control effect; nearly all actives have a fitted effect of over 40% in size
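E. coli-derived human Tdp1, 1 nM final. Cpd preinc 15 min RT; substrate 15 nM final, 5 min RT; AS bead mix 10 ug/ml final, 10 min RT. Signal loss = tyrosine-FITC cleavage. No-enzyme wells = max signal.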
APEX1 inh: inhibitors of human APE1 endonuclease; hit rate 0.35% among 350,000; Potency, µM (top dose mostly 65.8 µM), inactives show at the highest dose activity change, negative = inhibition, actives largely listed as inhibitors; recombinant APE1, TAMRA/BHQ-2 abasic DNA cleavage fluorescence;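 further: potency means the concentration at half of the fitted maximal effect; plate controls were vehicle for no effect and reference inhibitor for full effect; nearly all actives have a fitted effect of over 55% in size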
Target sequence (P27695 whole entry, looked up): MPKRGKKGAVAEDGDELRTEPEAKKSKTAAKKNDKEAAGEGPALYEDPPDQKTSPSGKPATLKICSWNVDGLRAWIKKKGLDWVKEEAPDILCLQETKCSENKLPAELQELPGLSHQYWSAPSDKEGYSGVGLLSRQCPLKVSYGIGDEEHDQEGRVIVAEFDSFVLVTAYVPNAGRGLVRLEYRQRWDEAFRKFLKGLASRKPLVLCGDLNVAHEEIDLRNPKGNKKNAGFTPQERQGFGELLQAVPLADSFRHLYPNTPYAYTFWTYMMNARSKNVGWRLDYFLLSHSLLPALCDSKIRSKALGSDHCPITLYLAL
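Enzyme (0.75 nM final) and test compound are incubated 15 min at room temperature before adding 50 nM quenched THF abasic-site duplex. Cleavage dequenches TAMRA, followed at 525/598 nm over three reads one minute apart.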
FEN1 inh-1: inhibitors of human flap endonuclease 1; P39748; Recombinant FEN1 flap cleavage, fluorescence, 15 min; Potency, µM (series often up to 114 µM), for the others: at the top dose activity change, negative = inhibition, actives largely listed as inhibitors; hit rate 0.35% among 390,000; AID 588795; further: potency means the concentration at half of the fitted maximal effect; on the % scale 0 is the no-effect control and ±100 the full control effect; nearly all actives have a fitted effect of over 65% in size
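Compounds are tested as a concentration series against 10 nM FEN1; after a 15 min room-temperature preincubation, 50 nM substrate starts cleavage, with plate reads at 0 and 15 min. Normalized responses are fitted by a Hill equation.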
PI4K2A inh: blocks human PI4K2A kinase activity. activity change, negative = inhibition, % at 76.9 µM. Q9BTU6. hit rate 0.13% among 420,000. purified PI4K2A, ADP-Glo luminescence, 1 h; active compounds read low; in the data active means activity change below about -50%; inconclusive means mostly about -30% to -49%;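 further: -100% = wells without enzyme as full effect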
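ADP-Glo luminescence measured ADP generated by PI4K2A enzyme (4 ug/mL before mixing) with 1.2 mM PI substrate (pre-mix) and 300 microM ATP (pre-mix). Tris pH7.5 buffer with MgCl2, Triton X-100; 1 h reaction at ambient temperature.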
PGK inhibitor: T. brucei PGK inhibition. Potency, µM (series often up to 57.5 µM), inactives show at the highest dose activity change, negative = inhibition, hits mostly inhibitors. PGK/GAPDH coupled, Kinase-Glo luminescence, 60 min. P07378. hit rate 0.043% among 380,000; further: potency means the concentration at half of the fitted maximal effect; on the % scale 0 is the no-effect control and ±100 the full control effect; nearly all actives have a fitted effect of over 60% in size
Target sequence (P07378 whole entry, looked up): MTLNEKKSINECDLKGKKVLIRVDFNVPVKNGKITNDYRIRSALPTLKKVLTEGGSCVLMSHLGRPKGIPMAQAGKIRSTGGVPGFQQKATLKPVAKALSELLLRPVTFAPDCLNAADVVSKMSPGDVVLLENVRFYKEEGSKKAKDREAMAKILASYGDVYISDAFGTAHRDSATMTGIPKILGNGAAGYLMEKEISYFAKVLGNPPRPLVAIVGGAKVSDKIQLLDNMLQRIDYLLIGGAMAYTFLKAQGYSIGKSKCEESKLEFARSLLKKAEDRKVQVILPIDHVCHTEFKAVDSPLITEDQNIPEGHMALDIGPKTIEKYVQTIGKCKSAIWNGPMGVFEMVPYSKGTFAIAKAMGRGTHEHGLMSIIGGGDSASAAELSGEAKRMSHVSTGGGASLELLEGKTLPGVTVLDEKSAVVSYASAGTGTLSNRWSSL
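Luminescent ATP detection (Kinase-Glo Plus) follows a 60-minute room-temperature incubation, with wells lacking PGK as controls. Buffer: 100 mM TEA (pH 7.6), 5 mM MgCl2, 0.01% Tween-20. Coupling enzyme GAPDH (100 nM final) supplies unstable 1,3-BPG in-well.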
FEN1 inh-2: FEN1 inhibition, cherry-pick retest. shares compounds with FEN1 inh-1. FEN1 flap cleavage, TAMRA/BHQ2 fluorogenic DNA substrate. Potency, µM, usual class: inhibitors. hit rate 79% among 880. AID 720498; further: potency means the concentration at half of the fitted maximal effect; nearly all actives have a fitted effect of over 60% in size
* hit, by the source's call; i = inactive; ? = inconclusive; . = no result given; [ ] = another dose, or the depositor's remark. Unless noted, the call rests on the fitted dose curve; in most records, active means well fitted curve in the direction sought with a large enough effect; inconclusive means small, poorly fitted or top-dose-only effect, or another doubt; inactive means no such curve, though single readings can be large; an effect the other way counts as inactive or inconclusive.

SMILES | Tb PFK block | TDP1 block | APEX1 inh | FEN1 inh-1 | PI4K2A inh | PGK inhibitor | FEN1 inh-2
CN(C)CCCN1C(=O)c2cccc3c([N+](=O)[O-])ccc(c23)C1=O | 1.6% | 3.2% | -15.6% | 50.1µM* | -3.7 | -0.5% | 33.8*
COc1cc(C=NNc2ccc(S(=O)(=O)Nc3ccccc3C(=O)O)cc2[N+](=O)[O-])ccc1O | ? | -0.4% | ? | 44.7µM* | -2.0 | -12.1% | 60.1*
COc1ccc(OC)c(CCNC(=O)Cn2ncc3c([nH]c4ccccc43)c2=O)c1 | . | 2.5% | . | 7.7% | 1.6 | i | .
O=C1c2cccc3c([N+](=O)[O-])ccc(c23)C(=O)N1CCc1ccccn1 | 3.2% | 5.2% | 1.8% | -3.9% | -0.1 | -4.4% | .
CCN(CC)CCN1C(=O)c2cccc3cc(N)cc(c23)C1=O | 5.7% | -2.6% | ? | 50.1µM* | 0.6 | 0.4% | ?
CC(=O)N1CCN(c2nc(-c3ccco3)c3c(c2C#N)CC(C)(C)SC3)CC1 | 6.6% | -4.9% | 1.2% | -0.4% | -4.0 | -9.3% | .
c1ccc(-c2nc(NCc3cccs3)c3ccccc3n2)cc1 | 1.1% | -3.3% | 24.6% | 2.0% | 7.0 | -10.0% | .
CNc1c2cccc(C)c2nc2c(C(=O)NCCN(C)C)cccc12 | . | . | . | 2.82µM* | -5.7 | -1.0% | 2.69*
CC(C)(C)c1ccccc1Nc1nc(C#N)nc(NC2CCCC2)n1 | . | -5.6% | . | . | . | . | .
Cc1cc(=O)[nH]c2ccccc12 | 1.7% | 2.0% | 0.0% | -10.3% | 1.3 | -3.8% | .
O=C1NC2c3c(I)sc(I)c3C(=O)C2O1 (configuration not stated) | . | . | . | -14.0% | 21.5 | -4.1% | .
Cc1ccc(S(=O)(=O)ON2C(=O)c3cccc4cccc(c34)C2=O)cc1 | 0.1% | -2.7% | -0.6% | 17.8µM* | -5.1 | . | 37.9*
O=C1/C(=C/c2ccc(O)c(O)c2)Oc2ccccc21 | . | 21.3% | ? | . | . | . | .
O=C(CNC(=O)c1ccc(-c2ccccc2)cc1)OC(C(=O)Nc1cc(C(F)(F)F)ccc1Cl)c1ccccc1 (configuration not stated) | . | 1.0% | . | . | . | . | .
Cc1cccc(NC(=O)CN2C(=O)S/C(=C\c3ccc(O)c([N+](=O)[O-])c3)C2=O)c1 | 0.2% | . | -0.6% | -1.4% | 3.9 | ? | .
NS(=O)(=O)c1ccc(N/N=C/c2ccc(C(=O)O)cc2)c([N+](=O)[O-])c1 | 0.7% | -1.4% | 8.7% | 0.8% | -19.5 | -7.0% | .
CC(=O)Nc1ccc(C(=O)OCC(=O)N2CCN(C(=O)c3ccco3)CC2)cc1 | -1.1% | -1.8%[56.1 µM] | 51.8% | 22.6% | 1.0 | 9.3% | .
CC(C)(Oc1ccc(Cl)cc1)C(=O)OCCCOC(=O)C(C)(C)Oc1ccc(Cl)cc1 | . | . | . | . | 2.7 | . | .
Cc1[nH]n(-c2ccccc2)c(=O)c1C(c1ccccc1C(=O)O)c1c(C)[nH]n(-c2ccccc2)c1=O | 2.5% | 0.0% | 3.7% | -2.8% | 1.7 | -1.6% | .
O=[N+]([O-])c1cc2ccccc2c(O)c1O | . | . | . | . | ? | ? | 15.1*
O=C(CSc1nnc(-c2ccco2)o1)c1ccc[nH]1 | 29.3% | 0.0% | 3.5% | -16.4% | ? | -9.9% | ?
CC[n+]1c(/C=C/C=C/N(C(C)=O)c2ccccc2)sc2cc(OC)ccc21 | -0.5% | 5.5% | -5.6% | 50.1µM* | -12.7 | -12.7% | 42.6*
Oc1ccc(/C=N/Nc2ccc(Cl)nn2)c(O)c1O | -6.7% | . | 27.3% | ? | -6.7 | -8.7% | 37.9*
Cn1ncc(S(=O)(=O)Cc2ccccc2)c(Br)c1=O | . | . | . | . | 4.9 | . | .
O=[N+]([O-])c1cc(Cl)cc(/C=N/Nc2nc3ccccc3s2)c1O | -0.4% | 5.1% | 15.1% | -12.1% | -0.1 | 1.1% | .
SMILES | Tb PFK block | TDP1 block | APEX1 inh | FEN1 inh-1 | PI4K2A inh | PGK inhibitor | FEN1 inh-2
CN1CCN(C(=O)c2c(O)c3cccc4c3n(c2=O)CC4)CC1 | 3.6% | 4.2% | 2.3% | 4.0% | 4.3 | -7.8% | .
Cc1cccc(N=C2NC(=O)/C(=C/C=C/c3ccco3)S2)c1C | ? | -2.3% | ? | 44.7µM* | -27.3 | ? | 75.7*
CN(C)CCc1cc2c(c3c1ccc1ccccc13)OCO2 | 17.5% | 6.2% | ? | ? | -5.2 | i | 21.3*
Cc1ccc(CNc2ccc(N3CCNCC3)cc2)cc1 | . | . | 16.3% | . | . | . | .
Nc1cc(=O)[nH]c(SCC(=O)Nc2cccc(Cl)c2)n1 | -25.6% | -4.7% | -0.5% | 9.4% | 5.9 | i | .
CC1(c2nnc(-c3ccccc3)o2)CC(c2ccccc2)=NO1 (configuration not stated) | . | . | . | 3.9% | 2.5 | 0.6% | .
Cc1oc(=O)oc1COC(=O)[C@@H]1N2C(=O)[C@@H](NC(=O)[C@H](N)c3ccccc3)[C@H]2SC1(C)C | . | . | . | . | 1.3 | . | .
O=C1CCc2cc(S(=O)(=O)Nc3cccc(F)c3)ccc2N1 | . | -3.1% | . | . | . | . | .
O=C(CCN1C(=O)/C(=C\c2ccccc2)SC1=S)Nc1ccc(C(=O)O)cc1 | -1.8% | . | 40.0% | -15.4% | -2.0 | -0.8% | .
CC(=O)Nc1sc2c(c1-c1nc3ccccc3s1)CCNC2 | . | . | . | . | . | . | 3.38*
CC(=O)Nc1sc2c(c1-c1nc3ccccc3s1)CCCNC2 | . | . | . | . | -2.1 | . | 33.8*
COc1ccc(C2c3c(ncn(CCc4ccccc4)c3=N)Oc3ccc4ccccc4c32)cc1OC (configuration not stated) | . | 4.3% | . | . | . | . | .
O=C(COc1cccc2ccccc12)N/N=C/c1ccccc1OCc1ccc(C(=O)O)cc1 | -1.9% | 7.4% | 5.5% | ? | 1.8 | -18.4% | 84.9*
